The values that follow come from PubChem BioAssay AID1779 (Sanford-Burnham Center for Chemical Genomics, 2009).

Out of some 290,000 compounds screened, about 160 (0.055%) were called active. Rule as the data show it: active = inhibition above about 50%; inactive = the rest. This excerpt belongs to a sample that is enriched for actives.

Sequence of Tyrosine-protein phosphatase non-receptor type 22 (Homo sapiens) (Q9Y2R2 whole entry, looked up): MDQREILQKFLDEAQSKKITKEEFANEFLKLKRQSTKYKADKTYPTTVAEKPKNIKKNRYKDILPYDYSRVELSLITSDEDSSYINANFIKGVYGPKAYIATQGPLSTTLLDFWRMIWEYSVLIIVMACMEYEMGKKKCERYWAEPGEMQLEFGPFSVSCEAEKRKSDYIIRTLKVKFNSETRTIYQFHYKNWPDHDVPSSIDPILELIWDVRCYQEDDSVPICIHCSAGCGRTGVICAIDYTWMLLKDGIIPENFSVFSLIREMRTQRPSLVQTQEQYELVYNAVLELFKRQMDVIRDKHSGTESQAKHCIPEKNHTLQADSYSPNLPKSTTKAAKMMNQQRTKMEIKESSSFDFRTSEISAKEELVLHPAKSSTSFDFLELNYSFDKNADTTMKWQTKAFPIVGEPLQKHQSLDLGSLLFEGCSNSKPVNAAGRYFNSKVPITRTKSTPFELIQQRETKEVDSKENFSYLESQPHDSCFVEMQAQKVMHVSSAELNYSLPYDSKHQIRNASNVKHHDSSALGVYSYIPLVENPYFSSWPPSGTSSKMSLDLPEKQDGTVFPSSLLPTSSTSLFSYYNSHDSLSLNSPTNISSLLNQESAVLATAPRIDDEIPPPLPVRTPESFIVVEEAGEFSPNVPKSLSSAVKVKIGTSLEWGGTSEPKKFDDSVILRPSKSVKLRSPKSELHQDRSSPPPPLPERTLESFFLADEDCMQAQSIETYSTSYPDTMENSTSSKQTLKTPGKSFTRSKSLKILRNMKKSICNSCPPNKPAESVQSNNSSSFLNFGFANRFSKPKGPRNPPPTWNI

This test has as its target Tyrosine-protein phosphatase non-receptor type 22 (Homo sapiens) (UniProt Q9Y2R2). The experiment in a line: inhibitors of LYP phosphatase, biochemical, fluorescence intensity, uHTS (AID 1779).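 Also: plate controls were vehicle with enzyme for no effect and no enzyme for full effect.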 The conditions noted are these: recombinant LYP phosphatase, at 11.5 µM, stronger effect = higher value.
In general, inhibition refers to the drop in the measured response relative to a control, in per cent. In the case of `COc1ccc(-c2nc(SC)n(C(=O)c3ccco3)n2)cc1`, the inhibition was -4.5% (inactive).
For the compound `C=CCn1c(C)cc(C(=O)CN2NS(=O)(=O)c3ccccc3C2=O)c1C`, the inhibition was -3.8% (inactive).
For `COc1cc(/C=C2/NC(=O)NC2=O)cc(Br)c1OCc1cccc(C(=O)O)c1`, the inhibition was 4.5% (inactive).
With `COc1ccc(C2CC23N=C(c2ccccc2)OC3=O)cc1` (configuration not stated), the inhibition was -2.9% (inactive).
On to `O=C(CNC(=O)c1ccc(Cl)cc1)NCC(F)(F)F`, for which the inhibition is 68.8% (active).
The value for `COc1ccc(COc2ccc(S(=O)(=O)N3CCCC3)cc2C(N)=O)cc1F` was -6% (inactive).
`CCCc1nc2ccc([N+](=O)[O-])cc2[nH]1`: the inhibition was -5.4% (inactive).
Take `COc1cc(/C=C2\SC(=O)N(c3ccccc3Cl)C2=O)cc([N+](=O)[O-])c1O`: the inhibition is 11.7% (inactive).
On to `O=C(CN1C(=O)CSc2ccccc21)Nc1ccccc1C(=O)N1CCOCC1`, for which the inhibition is -0.4% (inactive).
Consider `O=C(CNC(=O)c1ccc(F)cc1)NCc1ccc(Cl)cc1`, for which the inhibition was -3% (inactive).
Then `NS(=O)(=O)c1ccc(NC(=O)C2C3C=CC(C3)C2C(=O)O)cc1` (configuration not stated), with -7.2% (inactive).
As for `O=C(CN1C(=O)/C(=C2\SC(=S)N(CCS(=O)(=O)O)C2=O)c2ccccc21)Nc1cccc(Br)c1`, the inhibition was 71% (active).
Consider `Cc1c(N=Nc2ccc(O)cc2)c(=O)n(-c2ccccc2)n1C`, for which the inhibition is -2.3% (inactive).
The value for `Nc1ccc2nc3c(=O)[nH]c(=S)[nH]c3nc2c1` was 58.3% (active).
The value for `CCCCN(C)CCC(=O)Nc1ccc2c(c1)CCC2` was -2.9% (inactive).
Turning to `Cc1ccc(NC(=O)C2CCCN2C(=O)NC2CCCCC2)cc1C` (configuration not stated), the inhibition was -7% (inactive).
On to `COc1ccc(-c2cc(C)no2)cc1S(=O)(=O)N1CCN(c2ccccn2)CC1`, for which the inhibition was -10.6% (inactive).
The value for `COc1cc(/C=C2\SC(=O)N(c3ccc(Cl)cc3)C2=O)cc([N+](=O)[O-])c1O` was 91.6% (active).
On to `CC(C)=NOCc1ccc(-c2cn([C@@H]3COC[C@H]3O)nn2)cc1`, for which the inhibition is -2.9% (inactive).
With `COc1ccc2[nH]c(C)c(CCNC(=S)Nc3ccccc3C)c2c1`, the inhibition is 0.8% (inactive).
As for `Cc1cccc(C)c1Nc1nnc(SC/C(O)=C(\C#N)c2nc3ccccc3[nH]2)s1`, the inhibition was 4.2% (inactive).
Turning to `O=C(CCCN1C(=O)/C(=C/c2cccs2)SC1=S)Nc1cc([N+](=O)[O-])ccc1O`, the inhibition was -12.6% (inactive).
The value for `Cc1ccc(C(=O)N/N=C\c2cccs2)cn1` was 1.2% (inactive).
For the compound `c1ccc(-c2cc(N3CCOCC3)nc3ccccc23)cc1`, the inhibition is 2.6% (inactive).
The value for `CC(C)n1c(C(=O)OCC(=O)NCc2ccc3c(c2)OCO3)cc2occc21` was 59.5% (active).
The value for `COc1cc(=O)n(C)c2ccccc12` was -3.8% (inactive).
As to `C=CCSc1nc2sc(-c3ccccc3)cc2c(=O)n1N`, the inhibition was -7.2% (inactive).
Take `O=C(CCN1C(=O)C2CC=C(Cl)CC2C1=O)NCc1ccco1` (configuration not stated): the inhibition was 55.2% (active).
`O=C(NC(=S)Nc1ccc(CN2CCOCC2)cc1)c1ccc(-c2ccc(Br)cc2)o1`: the inhibition was -14.4% (inactive).
As to `NC(=O)c1nn(-c2ccccc2)nc1NC(=O)CSc1nnnn1-c1ccc(Cl)cc1`, the inhibition is 5.7% (inactive).
As to `S=c1[nH]c(-c2ccc(Cl)cc2)cs1`, the inhibition was 74.6% (active).
Regarding `OC(COC(c1ccccc1)c1ccccc1)CN1CCOCC1` (configuration not stated), the inhibition was 1.2% (inactive).
With `COc1ccc2[nH]c(=O)c(CN(c3ccccc3OC)S(=O)(=O)c3ccccc3)cc2c1`, the inhibition was -5.9% (inactive).
Take `Cc1cccc(NC(=O)c2cc(-c3ccc(C)s3)nc3ccccc23)n1`: the inhibition was 6.1% (inactive).
`COCCN1C(=O)/C(=C2/C(=O)N(CC(=O)Nc3ccccc3Cl)c3ccccc32)SC1=S`: the inhibition was -3.5% (inactive).
For the compound `COc1ccc(N(C(=O)CNC(=O)c2ccco2)C(C(=O)NCC2CCCO2)c2ccccc2)cc1` (configuration not stated), the inhibition is -11.7% (inactive).
Regarding `CCc1nc2cc(Cl)c(Cl)cc2[nH]1`, the inhibition is -3% (inactive).
In the case of `COC(=O)C1CCN(CCCOc2ccc(CN3CCN(c4ccc([N+](=O)[O-])cc4)CC3)cc2)CC1`, the inhibition is -8% (inactive).
On to `Cc1ccc(N2CCN(CCCCN3C(=O)C4CCCN4C3=O)CC2)cc1` (configuration not stated), for which the inhibition was 62.7% (active).
The value for `COc1ccc(NC(=O)C2CCCN(S(=O)(=O)c3c(C)n[nH]c3C)C2)c(OC)c1` (configuration not stated) was -2% (inactive); that for `CCC(C)[C@H](NC(=O)[C@@H]1CSC2c3ccccc3C(=O)N21)C(=O)NCC1CCCO1` (some centres not stated) was -11.5% (inactive); that for `O=C(COc1ccccc1F)Nc1cc(S(=O)(=O)N2CCOCC2)ccc1N1CCOCC1` was -1.3% (inactive).
With `COC(=O)CCCC1=CC2=C(c3ccccc3)C(=O)C(C)(OC(=O)C3CCCC3)C(=O)C2=CN1CCN1CCOCC1` (configuration not stated), the inhibition was -3.1% (inactive).
On to `O=C(NCc1ccc(F)cc1)c1c2c(nc3ccccc13)CCC2`, for which the inhibition was 3.5% (inactive).
For the compound `CCOc1ccccc1NC(=O)CSc1nnc(Cc2cccn2C)n1-c1ccc(F)cc1`, the inhibition is 64.9% (active).
On to `CC(=O)c1ccc(N2CCN(C(=O)CCN3C(=S)NC(C)(C)CC3C)CC2)cc1` (configuration not stated), for which the inhibition was 1% (inactive).
Regarding `O=C(COc1ccc(S(=O)(=O)N2CCOCC2)cc1Cl)NCC1CCCO1` (configuration not stated), the inhibition is -12% (inactive).
As for `CCOC(=O)N1CCN(C(=O)C(CC)n2nc(C)c3sc4ccccc4c3c2=O)CC1` (configuration not stated), the inhibition was 4.4% (inactive).
As to `COc1ccc(COC(=O)Nc2cn(C)nc2C(F)(F)F)cc1`, the inhibition is 1.1% (inactive).
As to `Cc1ccc2nsnc2c1NC(=O)CCl`, the inhibition is -1.6% (inactive).
Consider `CCOC(=O)C1CCN(S(=O)(=O)c2cc(Cl)c(C)cc2OC)CC1`, for which the inhibition is 0% (inactive).
As for `c1coc(C2Nc3cccc4cccc(c34)N2)c1`, the inhibition is 18.4% (inactive).
In the case of `COc1ccc(C2CC(c3ccc(C)cc3)=NN2C(=O)CCC(=O)O)cc1OC` (configuration not stated), the inhibition was 89.2% (active).
As to `Cc1ccc(N=Nc2c(O)n(CN3CCOCC3)c3ccccc23)cc1`, the inhibition is 72% (active).
Then `CC1CCN(C(=O)Cn2c(SCC(=O)Nc3nccs3)nc3ccccc32)CC1`, with -1% (inactive); and `CCn1c(SCC(=O)N/N=C(/C)c2ccncc2)nc2ccccc21`, with -6.6% (inactive); and `Cc1cccc(N2CCN(C(=O)c3ccc(Cl)c(NC4=NC5CS(=O)(=O)CC5S4)c3)CC2C)c1` (configuration not stated), with -0.7% (inactive).
`CCSc1nnc(NC(=O)C2CC=CCC2C(=O)O)s1` (configuration not stated): the inhibition was 0.6% (inactive).
Take `COC(=O)CCCC1=CC2=C(c3ccccc3)C(=O)C(C)(OC(=O)C3CCCC3)C(=O)C2=CN1CC1CC1` (configuration not stated): the inhibition was -6.7% (inactive).
Then `O=C1CCC(c2ccccc2)N1C(=O)c1cccnc1` (configuration not stated), with 87.4% (active); and `COc1ccc(N(CC(=O)NCCSC(C)(C)C)S(C)(=O)=O)c(OC)c1`, with -6.6% (inactive).
On to `COc1ccccc1CNC(=O)c1cc2sccc2n1C`, for which the inhibition is -5.5% (inactive).
